Measured values as given in the supplement of paper PMC4371806.
The full ranking holds about 2,300 compounds; the median of “plate-normalized OD600 growth (mean of duplicates)” is about 0.29, and the lowest 2% start at about 0.22. The full list was thinned out, with the lowest values kept by preference.

System: Escherichia coli BW25113
Assay: plate-normalized OD600 growth (mean of duplicates) (OD600 (normalized)); higher = more growth (less inhibition)
Conditions: 10 µM
Description: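 E. coli BW25113 in LB (100 µl, 96-well, no shaking) was exposed to 10 µM of each compound from a ~30,000-member library and grown at 37°C for 24 h or 15°C for 48 h, in duplicate. Growth was read as OD600 and the duplicate ODs were normalized across screening plates to correct plate-to-plate variation. Hits were >3σ below the mean OD600 at 15°C and <2σ below the mean at 37°C.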

Row | Structure (SMILES) | plate-normalized OD600 growth (temperature: 15°C, 48 h) | plate-normalized OD600 growth (temperature: 37°C, 24 h)
1 | Cc1nc(Nc2ccc(F)cc2)c2oc3ccccc3c2n1 | 0.245 | 0.613
2 | O=C(Nc1ccc(Cl)cc1Cl)c1cnccn1 | 0.245 | 0.607
3 | O=C(CSc1nc2ccccc2[nH]1)Nc1nc2ccccc2s1 | 0.244 | 0.604
4 | Nc1c(C(=O)c2ccc(Br)cc2)sc2nc(-c3cccs3)cc(C(F)(F)F)c12 | 0.142 | 0.578
5 | CCC(=O)Nc1nc2ccc(C)cc2s1 | 0.246 | 0.603
6 | O=C(Nc1nc(-c2ccccc2)cs1)C1CC(O)CN1C(=O)Oc1ccccc1 (configuration not stated) | 0.263 | 0.648
7 | O=[N+]([O-])c1cnc(Sc2n[nH]c(-c3cccs3)n2)s1 | 0.225 | 0.607
8 | COc1cc(S(=O)(=O)N2CCN(c3c(C)cccc3C)CC2)c(OC)cc1Cl | 0.253 | 0.617
9 | CCOC(=O)C(=CNNc1ccnc2cc(Cl)ccc12)C(=O)OCC | 0.26 | 0.616
10 | CCOc1ccc(NC(=O)CSc2nc(C)cc(COC)c2C#N)cc1 | 0.21 | 0.638
11 | CCc1nc(N)c(C#N)c(-c2ccccc2)c1C | 0.239 | 0.61
12 | Cc1ccc(N2CC(=O)N(/N=C/c3ccc(F)cc3)C2=S)cc1 | 0.232 | 0.63
13 | c1ccc2c(c1)OCCCOc1ccccc1OCCCO2 | 0.251 | 0.607
14 | Cc1ccc(C(=O)c2sc3nc(-c4cccs4)cc(C(F)(F)F)c3c2N)cc1 | 0.239 | 0.623
15 | Cc1c(NC(=O)c2ccc(N)cc2)c(=O)n(-c2ccccc2)n1C | 0.248 | 0.629
16 | CC(C)(C)NC(=O)c1cc(NC(=O)C(F)(F)F)cc(NC(=O)C(F)(F)F)c1 | 0.234 | 0.605
17 | Nc1[nH]c(=O)c(CO)c(N)c1S(=O)(=O)c1ccccc1 | 0.211 | 0.632
18 | Clc1cccc(CN2CCN(Cc3ccco3)CC2)c1 | 0.237 | 0.636
19 | NNC(=O)c1cnn(-c2ccc(Cl)cc2)c1C(F)(F)F | 0.253 | 0.627
20 | COc1ccc(C(=O)N2CCN(c3c(C)cccc3C)CC2)cc1OC | 0.257 | 0.622
21 | N#CC(C(=O)Nc1cccc(C(F)(F)F)c1)C(=S)Nc1ccccc1Cl (configuration not stated) | 0.254 | 0.644
22 | COc1ccc(CNCC2COc3ccccc3O2)cc1OC (configuration not stated) | 0.26 | 0.638
23 | O=C(CC(=O)Nc1cccc(Cl)c1)N/N=C\c1ccccc1 | 0.246 | 0.616

Row | Structure (SMILES) | plate-normalized OD600 growth (temperature: 15°C, 48 h) | plate-normalized OD600 growth (temperature: 37°C, 24 h)
24 | O=C1CCc2cccc3cccc1c23 | 0.235 | 0.604
25 | COc1cc(C=NCc2ccco2)ccc1O | 0.242 | 0.622
26 | COc1ccc(C(=O)[C@@H]2[C@@H](c3cccs3)C(C#N)(C#N)[C@H]3C=Cc4ccccc4N23)cc1 | 0.251 | 0.63
27 | N#C/C(=C\c1ccc(OC(=O)c2cccc([N+](=O)[O-])c2)cc1)C(=O)c1ccccc1 | 0.211 | 0.634
28 | CCOC(=O)C(=CNNS(=O)(=O)c1cc(C(F)(F)F)cc(C(F)(F)F)c1)C(=O)OCC | 0.246 | 0.602
29 | C=CCn1c(Sc2ncc([N+](=O)[O-])s2)n[nH]c1=O | 0.181 | 0.588
30 | CC(C)(C)OC(=O)NC1CCN(C(=O)c2ccc(Cl)cc2Cl)CC1 | 0.244 | 0.629
31 | COc1ccc(-c2cc(C(F)(F)F)n3nc(C(=O)NC(C)(C)C)c(Cl)c3n2)cc1OC | 0.245 | 0.619
32 | N#CC1=C(N)Oc2n[nH]c(-c3cccs3)c2C12C(=O)Nc1ccc([N+](=O)[O-])cc12 (configuration not stated) | 0.265 | 0.618
33 | Clc1cccc(Cl)c1/C=N/Nc1nncc(-c2ccccc2)n1 | 0.186 | 0.641
34 | CC1CCN(CCC(=O)Nc2ccc(Cl)cc2)CC1 | 0.261 | 0.643
35 | C/C(=C\C(=O)Nc1ccc(F)cc1)Nc1ccc(F)cc1 | 0.253 | 0.613
36 | COc1cc(NC(=O)CCN2CCC(C)CC2)cc(OC)c1 | 0.217 | 0.647
37 | CCCCCCCCNC(=O)C(=O)Nc1cccc(F)c1 | 0.244 | 0.564
38 | CC(C)c1ncc(C(O)c2cccc3ccccc23)n1C (configuration not stated) | 0.249 | 0.63
39 | O=[N+]([O-])c1ccc2c(c1)S(=O)(=O)N=C2Nc1cc(Cl)ccc1Cl | 0.251 | 0.626
40 | Cc1ccc(C=Nc2ccc(-c3ccc(N=Cc4ccc(C)o4)c(C)c3)cc2C)o1 | 0.224 | 0.622
41 | COc1cc(O)ccc1/C=N/NC(=O)c1cccc([N+](=O)[O-])c1 | 0.248 | 0.614
42 | COc1cc(C(=S)N2CCCCC2)ccc1OC(=O)c1ccccc1 | 0.00796 | 0.606
43 | COc1cc(OC)c(C2C(C#N)=C(N)Oc3n[nH]c(-c4cccnc4)c32)cc1OC (configuration not stated) | 0.244 | 0.612
44 | NC(=O)C1CCN(C(=O)c2ccco2)CC1 | 0.25 | 0.628
45 | COc1cccc(C2C3=C(CC(C)(C)CC3=O)OC(N)=C2[N+](=O)[O-])c1 (configuration not stated) | 0.246 | 0.619
46 | CCOC(=O)c1ccc(-c2ccc(/C=C(\C#N)C(=O)NC3CCCCC3)o2)cc1 | 0.241 | 0.604
